Experimental data taken from PubChem BioAssay.
For some assays here: Results with a measured potency or affinity are listed apart. Active and inactive are the calls of the source. Unless noted, no rule for the calls is given here.

Key:
[1] = antimalarial activity against Dd2 strain (AID 2302;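 active = growth inhibition above 50% at the single 2 µM test dose, taken to imply half-maximal potency below 2 µM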;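 also: 0% = DMSO untreated growth and 100% = chloroquine plus artemisinin killed control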); conditions: P. falciparum Dd2 in RBCs, LDH growth readout, 72 h; at 2 µM; stronger effect = higher value
[2] = human hepatoma cell viability loss – ATP luminescence, cytotoxicity control for P. falciparum antimalarial project, primary screen (AID 2303;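 active = inhibition above 50%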;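 also: 0% = DMSO wells and 100% = digitonin-killed cells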); conditions: HepG2 viability, 24-48 h, at 10 µM, stronger effect = higher value
[3] = target: L-lactate dehydrogenase (Plasmodium falciparum (isolate CDC / Honduras)) (UniProt Q27743); experiment: PfLDH activity inhibition – cell lysate, 3D7 strain, counter-screen for P. falciparum growth inhibition project (AID 2304);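 also: 0% = vehicle and 100% = reference inhibitor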; conditions: P. falciparum 3D7 crude extract, LDH APAD/NBT absorbance; at 2 µM; stronger effect = higher value
Sequence of L-lactate dehydrogenase (Plasmodium falciparum (isolate CDC / Honduras)) (Q27743 whole entry, looked up): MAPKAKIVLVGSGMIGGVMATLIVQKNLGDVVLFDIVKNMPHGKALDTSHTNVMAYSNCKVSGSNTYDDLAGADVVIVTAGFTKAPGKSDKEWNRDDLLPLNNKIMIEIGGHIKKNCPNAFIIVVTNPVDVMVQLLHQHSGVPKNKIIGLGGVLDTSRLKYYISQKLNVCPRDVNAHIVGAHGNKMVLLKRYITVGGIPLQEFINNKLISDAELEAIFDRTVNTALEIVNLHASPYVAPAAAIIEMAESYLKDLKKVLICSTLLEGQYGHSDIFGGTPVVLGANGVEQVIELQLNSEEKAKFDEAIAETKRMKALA

[4] = inhibition of 3D7 malaria parasite growth – strain 3D7 (AID 2306);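 also: 0% = DMSO wells and 100% = chloroquine plus artemisinin control wells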; conditions: P. falciparum 3D7 erythrocytic growth, LDH absorbance, 72 h; at 2 µM; stronger effect = higher value
[5] = target: Calcium-dependent protein kinase 1 (Plasmodium falciparum (isolate 3D7)) (UniProt P62344); experiment: PfCDPK1 kinase inhibitors, biochemical, TCAMS library (AID 1159585; cut-off not given, nearly all actives have IC50 up to about 0.98 µM;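 also: inhibitors leave more ATP so luminescence rises with inhibition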); conditions: recombinant PfCDPK1, Kinase-Glo ATP depletion luminescence
Sequence of Calcium-dependent protein kinase 1 (Plasmodium falciparum (isolate 3D7)) (P62344 whole entry, looked up): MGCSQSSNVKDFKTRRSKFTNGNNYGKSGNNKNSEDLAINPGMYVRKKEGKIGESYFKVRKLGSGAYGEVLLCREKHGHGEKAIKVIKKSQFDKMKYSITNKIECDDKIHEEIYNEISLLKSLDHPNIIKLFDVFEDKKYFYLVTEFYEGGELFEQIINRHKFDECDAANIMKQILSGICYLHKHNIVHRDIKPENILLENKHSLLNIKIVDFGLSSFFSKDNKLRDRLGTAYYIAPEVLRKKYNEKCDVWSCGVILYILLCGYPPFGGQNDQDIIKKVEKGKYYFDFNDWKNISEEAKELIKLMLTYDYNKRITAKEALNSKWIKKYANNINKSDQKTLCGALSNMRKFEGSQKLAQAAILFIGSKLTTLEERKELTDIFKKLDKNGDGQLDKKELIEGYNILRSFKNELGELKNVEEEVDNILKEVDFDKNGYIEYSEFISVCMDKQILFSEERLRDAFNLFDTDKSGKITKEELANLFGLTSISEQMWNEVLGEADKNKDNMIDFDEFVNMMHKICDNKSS

[6] = target: Plasmodium falciparum protein kinase 6 (PK6, PF3D7_1337100) (UniProt Q8IDW1); experiment: PfPK6 kinase inhibitors, biochemical, TCAMS library (AID 1159586); conditions: recombinant PfPK6, Kinase-Glo ATP depletion luminescence
Sequence of Plasmodium falciparum protein kinase 6 (PK6, PF3D7_1337100) (Q8IDW1 1-305): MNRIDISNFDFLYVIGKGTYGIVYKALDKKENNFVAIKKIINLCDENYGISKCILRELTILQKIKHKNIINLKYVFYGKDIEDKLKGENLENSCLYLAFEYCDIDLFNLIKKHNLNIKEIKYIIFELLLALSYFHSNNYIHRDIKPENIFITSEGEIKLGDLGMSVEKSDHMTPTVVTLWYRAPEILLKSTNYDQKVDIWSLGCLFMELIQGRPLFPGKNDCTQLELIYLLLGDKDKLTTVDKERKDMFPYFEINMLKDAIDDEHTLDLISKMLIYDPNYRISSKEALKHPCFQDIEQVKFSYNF

[7] = target: Protein kinase 7 (PK7), Plasmodium falciparum 3D7 (PF3D7_0213400) (UniProt Q7YTF7); experiment: inhibition of Plasmodium PK7 catalytic activity – biochemical, TCAMS antimalarial set, Kinase-Glo luminescence (AID 1159587); conditions: recombinant PfPK7, Kinase-Glo ATP depletion luminescence
Sequence of Protein kinase 7 (PK7), Plasmodium falciparum 3D7 (PF3D7_0213400) (Q7YTF7 1-343): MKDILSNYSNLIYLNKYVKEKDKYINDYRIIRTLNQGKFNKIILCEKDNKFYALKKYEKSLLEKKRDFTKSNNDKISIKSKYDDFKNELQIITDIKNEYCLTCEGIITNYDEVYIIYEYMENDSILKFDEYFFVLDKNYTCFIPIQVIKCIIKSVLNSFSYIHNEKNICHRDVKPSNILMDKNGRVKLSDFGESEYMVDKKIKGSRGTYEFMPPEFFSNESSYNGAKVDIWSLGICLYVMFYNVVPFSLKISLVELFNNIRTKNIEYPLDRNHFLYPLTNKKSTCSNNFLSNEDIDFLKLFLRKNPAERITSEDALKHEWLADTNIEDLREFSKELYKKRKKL

[8] = target: Calcium-dependent protein kinase 4 (Plasmodium falciparum (isolate 3D7)) (UniProt Q8IBS5); experiment: PfCDPK4 kinase inhibitors, biochemical, TCAMS library (AID 1159588; cut-off not given, nearly all actives have IC50 up to about 0.91 µM); conditions: recombinant PfCDPK4, Kinase-Glo ATP depletion luminescence
Sequence of Calcium-dependent protein kinase 4 (Plasmodium falciparum (isolate 3D7)) (Q8IBS5 whole entry, looked up): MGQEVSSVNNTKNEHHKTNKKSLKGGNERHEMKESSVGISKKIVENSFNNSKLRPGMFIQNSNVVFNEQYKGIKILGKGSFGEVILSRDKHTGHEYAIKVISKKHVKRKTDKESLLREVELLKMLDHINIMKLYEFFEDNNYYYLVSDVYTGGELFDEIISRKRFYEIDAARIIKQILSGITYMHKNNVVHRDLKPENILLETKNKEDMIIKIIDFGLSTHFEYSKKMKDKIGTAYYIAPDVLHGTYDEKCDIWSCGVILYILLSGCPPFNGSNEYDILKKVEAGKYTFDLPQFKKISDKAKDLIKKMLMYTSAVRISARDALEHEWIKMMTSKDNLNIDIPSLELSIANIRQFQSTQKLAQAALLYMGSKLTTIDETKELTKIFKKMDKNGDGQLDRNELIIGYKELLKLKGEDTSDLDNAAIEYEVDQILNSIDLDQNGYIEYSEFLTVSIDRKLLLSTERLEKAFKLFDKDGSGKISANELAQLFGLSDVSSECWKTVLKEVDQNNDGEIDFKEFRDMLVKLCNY

O=C(NC1CC1)c1ccc2cc(C(=O)N3Cc4ccccc4C(c4ccccc4)C3)ccc2c1 (stereo not given)
active: growth inhibition [1] 64% | growth inhibition [4] 97%
inactive: inhibition [2] -2% | inhibition [3] 1% | outcome [5] | outcome [6] | outcome [7] | outcome [8]

COc1ccc(Nc2ncc3c(-c4cccc(NC(=O)Cc5ccc(F)cc5)c4)c[nH]c3n2)cc1OC
inactive: inhibition [2] 21% | inhibition [3] 8% | outcome [5] | outcome [6] | outcome [7] | outcome [8]
active: growth inhibition [1] 90% | growth inhibition [4] 101%

CC(C)(C)c1ccc(CNC(=O)COc2ccc(-c3nnc(-c4cccc([N+](=O)[O-])c4)o3)cc2[N+](=O)[O-])cc1
inactive: growth inhibition [1] 25% | inhibition [2] 10% | inhibition [3] -7% | outcome [5] | outcome [6] | outcome [7] | outcome [8]
active: growth inhibition [4] 93%

CN1CCC(NCc2cccc(-c3ccc(S(=O)(=O)NCc4ccccc4)cc3)c2)CC1
active: growth inhibition [1] 93% | inhibition [2] 61% | growth inhibition [4] 100%
inactive: inhibition [3] 0% | outcome [5] | outcome [6] | outcome [7] | outcome [8]

COc1ccc(Nc2ncc3c(-c4cccc(NC(=O)Cc5ccncc5)c4)c[nH]c3n2)cc1OC
active: growth inhibition [1] 87% | growth inhibition [4] 99%
inactive: inhibition [2] 23% | inhibition [3] 1% | outcome [5] | outcome [6] | outcome [7] | outcome [8]

O=C(Nc1ccc2ccccc2c1)c1ccc(CN2CCC(Cc3ccccc3)CC2)cc1
inactive: growth inhibition [1] 10% | inhibition [2] 38% | inhibition [3] -8% | outcome [5] | outcome [6] | outcome [7] | outcome [8]
active: growth inhibition [4] 95%

COc1ccc2c(c1)CC(C)(C)NC2CCCCCCCCC1NC(C)(C)Cc2cc(OC)ccc21 (stereo not given)
inactive: inhibition [2] 42% | inhibition [3] 0% | outcome [5] | outcome [6] | outcome [7] | outcome [8]
active: growth inhibition [1] 62% | growth inhibition [4] 98%

C#CCNCc1ccc(-c2cccc(-c3nc4c(C)cccc4[nH]3)c2)cc1
inactive: growth inhibition [1] 32% | inhibition [2] -4% | inhibition [3] 2% | outcome [5] | outcome [6] | outcome [7] | outcome [8]
active: growth inhibition [4] 100%

Cc1cc(C2NC(=O)c3ccccc3N2)c(C)n1-c1ccc2c(c1)OCO2 (stereo not given)
active: growth inhibition [1] 85% | growth inhibition [4] 86%
inactive: inhibition [2] 13% | inhibition [3] -1% | outcome [5] | outcome [6] | outcome [7] | outcome [8]

COc1cccc(CCN(Cc2ccccc2-c2ccc(CNC3CC(C)(C)NC(C)(C)C3)cc2)C(=O)NC2CCCCC2)c1
active: growth inhibition [1] 99% | inhibition [2] 97% | growth inhibition [4] 103%
inactive: inhibition [3] -1% | outcome [5] | outcome [6] | outcome [7] | outcome [8]

Cc1cc(N[C@@H](CC(C)C)C(=O)Nc2ccccc2)nc(NCc2ccccc2C)n1
active: growth inhibition [1] 81% | growth inhibition [4] 101%
inactive: inhibition [2] 21% | inhibition [3] 4% | outcome [5] | outcome [6] | outcome [7] | outcome [8]

CC1(C)OC[C@]2(C)[C@@H](CC[C@]3(C)C4=CC(=O)CCC4CC[C@@H]23)O1 (stereo not given in full)
inactive: inhibition [2] -2% | inhibition [3] 1% | outcome [5] | outcome [6] | outcome [7] | outcome [8]
active: growth inhibition [1] 95% | growth inhibition [4] 97%

N#Cc1ccc(-c2ccc(C(=O)NCCCCN3CCC(c4cc(Br)c5c(c4O)CCCC5)CC3)cc2)cc1
inactive: inhibition [3] 7% | outcome [5] | outcome [6] | outcome [7] | outcome [8]
active: growth inhibition [1] 50% | inhibition [2] 93% | growth inhibition [4] 101%

O=c1cc(-c2ccc3ccccc3c2)[nH]c2ccccc12
active: growth inhibition [4] 81%
inactive: growth inhibition [1] 44% | inhibition [2] 25% | inhibition [3] -3% | outcome [5] | outcome [6] | outcome [7] | outcome [8]

COc1ccccc1C1CCN(CCN2CCC(NC(=O)c3ccc(-c4ccc(C#N)cc4)cc3)CC2)CC1
inactive: growth inhibition [1] 42% | inhibition [2] 31% | inhibition [3] -5% | outcome [5] | outcome [6] | outcome [7] | outcome [8]
active: growth inhibition [4] 99%

C[C@H]1[C@H](c2cccc(Cl)c2)OCC(C)(C)N1C(=O)CCN1CCCCC1
inactive: growth inhibition [1] 5% | inhibition [2] 2% | inhibition [3] -1% | outcome [5] | outcome [6] | outcome [7] | outcome [8]
active: growth inhibition [4] 88%

N#Cc1cc([N+](=O)[O-])ccc1-n1nc(C(N)=O)n(Cc2cccc(F)c2)c1=S
active: growth inhibition [1] 100% | growth inhibition [4] 100%
inactive: inhibition [2] 6% | inhibition [3] -4% | outcome [5] | outcome [6] | outcome [7] | outcome [8]

NC(N)=Nc1nc(-c2ccc(NCc3ccc(CNc4cccc(-c5csc(N=C(N)N)n5)c4)cc3)cc2)cs1
active: growth inhibition [1] 99% | growth inhibition [4] 102%
inactive: inhibition [2] 11% | inhibition [3] 0% | outcome [5] | outcome [6] | outcome [7] | outcome [8]

N=C(N)c1ccc(-c2cc(-c3cccc(C(=N)N)c3)on2)cc1
inactive: growth inhibition [1] 45% | inhibition [2] 7% | inhibition [3] 2% | outcome [5] | outcome [6] | outcome [7] | outcome [8]
active: growth inhibition [4] 96%

CNC(=O)Cc1ccc(C(=O)Nc2cccc(-c3csc(-c4nc5ccccc5[nH]4)c3)c2)cc1
active: growth inhibition [1] 69% | growth inhibition [4] 95%
inactive: inhibition [2] 36% | inhibition [3] 4% | outcome [5] | outcome [6] | outcome [7] | outcome [8]

Cc1cc(NN=Cc2ccc(Cl)cc2)c2ccc(F)cc2n1
active: growth inhibition [1] 87% | growth inhibition [4] 100%
inactive: inhibition [2] 6% | inhibition [3] -2% | outcome [5] | outcome [6] | outcome [7] | outcome [8]

O=C(CCCCCNC(=O)c1ccc(O)c(-c2ccc(Cl)c(Cl)c2)c1)NC1CCCc2ccccc21 (stereo not given)
inactive: growth inhibition [1] 13% | inhibition [2] -7% | inhibition [3] -6% | outcome [5] | outcome [6] | outcome [7] | outcome [8]
active: growth inhibition [4] 97%

C#CCNCc1ccc(-c2ccc(-c3nc4ccc(C(F)(F)F)cc4[nH]3)s2)cc1
inactive: growth inhibition [1] 28% | inhibition [2] 37% | inhibition [3] 0% | outcome [5] | outcome [6] | outcome [7] | outcome [8]
active: growth inhibition [4] 98%

O=C(Nc1cc(C(F)(F)F)cc(C(F)(F)F)c1)c1cc(C(F)(F)F)cc(C(F)(F)F)c1
inactive: inhibition [2] 21% | inhibition [3] 2% | outcome [5] | outcome [6] | outcome [7] | outcome [8]
active: growth inhibition [1] 86% | growth inhibition [4] 101%

CN(C)c1ccnc2ccc(NC(=O)Nc3ccnc4ccccc34)cc12
active: growth inhibition [1] 99% | growth inhibition [4] 100%
inactive: inhibition [2] 15% | inhibition [3] 3% | outcome [5] | outcome [6] | outcome [7] | outcome [8]

c1ccc2[nH]c(-c3ccc(-c4ccc(CNCCc5ccncc5)cc4)s3)nc2c1
active: growth inhibition [1] 98% | growth inhibition [4] 101%
inactive: inhibition [2] 28% | inhibition [3] -6% | outcome [5] | outcome [6] | outcome [7] | outcome [8]

CC(=O)N/N=C/[C@H](CCc1ccccc1)NC(=O)[C@H](CC(C)C)NC(=O)c1cccc(OCCN2CCOCC2)c1
inactive: inhibition [2] 13% | inhibition [3] -6% | outcome [5] | outcome [6] | outcome [7] | outcome [8]
active: growth inhibition [1] 78% | growth inhibition [4] 94%

COc1cc2nc(Nc3ccc4c(cnn4Cc4ccccc4)c3)nc(Nc3ccc4c(cnn4Cc4ccccc4)c3)c2cc1OC
active: growth inhibition [1] 100% | growth inhibition [4] 99%
inactive: inhibition [2] 4% | inhibition [3] 7% | outcome [5] | outcome [6] | outcome [7] | outcome [8]

Cc1cc(N[C@@H](Cc2ccccc2)C(=O)NCc2cccs2)nc(Nc2ccccc2)n1
inactive: growth inhibition [1] 36% | inhibition [2] 3% | inhibition [3] -2% | outcome [5] | outcome [6] | outcome [7] | outcome [8]
active: growth inhibition [4] 96%

CN1CCC(Oc2ccc(Nc3nccc(NCC(O)c4ccccc4)n3)cc2Cl)CC1 (stereo not given)
inactive: inhibition [2] 46% | inhibition [3] 0% | outcome [5] | outcome [6] | outcome [7] | outcome [8]
active: growth inhibition [1] 99% | growth inhibition [4] 102%

COc1cccc(CNC(=O)NC2CCN(c3ccnc(Nc4ccc(F)cc4)n3)C2)c1 (stereo not given)
active: growth inhibition [1] 64% | growth inhibition [4] 94%
inactive: inhibition [2] 20% | inhibition [3] -7% | outcome [5] | outcome [6] | outcome [7] | outcome [8]

O=C(CCc1cnc[nH]1)Nc1cccc(-c2cccc(-c3nc4ccccc4[nH]3)c2)c1
active: growth inhibition [4] 101%
inactive: growth inhibition [1] 25% | inhibition [2] 8% | inhibition [3] 3% | outcome [5] | outcome [6] | outcome [7] | outcome [8]

Oc1ccc(Cl)cc1CN1CCC2(CCCN(CC3CCC3)C2)C1 (stereo not given)
inactive: inhibition [2] 5% | inhibition [3] -2% | outcome [5] | outcome [6] | outcome [7] | outcome [8]
active: growth inhibition [1] 94% | growth inhibition [4] 100%

O=C(c1cccc(Cl)c1)N1CCN(c2ccc([N+](=O)[O-])c(NC3CC3)c2)CC1
active: growth inhibition [1] 79% | growth inhibition [4] 100%
inactive: inhibition [2] 11% | inhibition [3] 4% | outcome [5] | outcome [6] | outcome [7] | outcome [8]

CNC(=S)NCc1cnc2ccccn12
inactive: growth inhibition [1] -2% | inhibition [2] -2% | inhibition [3] 3% | outcome [5] | outcome [6] | outcome [7] | outcome [8]
active: growth inhibition [4] 97%

CN1CCc2cc(CN3C[C@]4(C)C[C@H]3CC(C)(C)C4)c(O)cc2C(c2ccccc2)C1 (stereo not given in full)
inactive: inhibition [2] -4% | inhibition [3] -3% | outcome [5] | outcome [6] | outcome [7] | outcome [8]
active: growth inhibition [1] 88% | growth inhibition [4] 98%

Cc1cc(N[C@@H](Cc2ccccc2)C(=O)NCCc2ccccc2)nc(NCCc2cccs2)n1
active: growth inhibition [1] 84% | growth inhibition [4] 99%
inactive: inhibition [2] 12% | inhibition [3] 4% | outcome [5] | outcome [6] | outcome [7] | outcome [8]

CCOC(=O)c1ccc(-n2c(C)cc(C=C3SC(=Nc4ccccc4)N(C4CCCC4)C3=O)c2C)cc1
inactive: inhibition [2] 2% | inhibition [3] 0% | outcome [5] | outcome [6] | outcome [7] | outcome [8]
active: growth inhibition [1] 61% | growth inhibition [4] 98%

Cc1cc(Nc2cccc(Cl)c2)nc2ccc(NC(=O)c3ccc(=O)[nH]c3)cc12
inactive: growth inhibition [1] 23% | inhibition [2] 12% | inhibition [3] 4% | outcome [5] | outcome [6] | outcome [7] | outcome [8]
active: growth inhibition [4] 100%

COc1cc(Cc2cnc(N)nc2N)cc(OCCNC(=O)OCc2ccccc2)c1OC
inactive: growth inhibition [1] -3% | inhibition [2] 6% | inhibition [3] 4% | outcome [5] | outcome [6] | outcome [7] | outcome [8]
active: growth inhibition [4] 93%
